Experimental data: PubChem BioAssay (EPA / NIEHS)
Results filed as inconclusive are left out. Some compounds were tested as several samples or in several runs, with calls that do not always agree. Activity calls are given as the source filed them. Rule for the calls, unless noted: active = hit-call score of the fitted dose curve at least 0.9, where 1 is the maximum; inconclusive = response in the unintended direction; inactive = score below 0.9.

Legend:
[1] = read-out: TIMP1, TIMP1 (gene 7076); experiment: LTEA_HepaRG_TIMP1: Life Technologies and Expression Analysis (LTEA) Assay for TIMP1 using HepaRG (AID 2283534; active = hit-call score of the fitted dose curve at least 0.9, where 1 is the maximum; inactive = score below 0.9;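 note: TaqMan qRT-PCR signal normalized to ACTB GAPDH and POLR2A housekeeping genes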); settings: mRNA level, 48 h; actives raise or lower the signal
Outline: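 Readout is TIMP1 mRNA level measured by qRT-PCR and normalized to three housekeeping genes. Human HepaRG cells were treated for 48 h in duplicate at eight concentrations up to 100 uM (0.5% DMSO); gain or loss fitted against DMSO.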

[2] = read-out: Tumor necrosis factor receptor 1 (TNFRSF1A), TNFRSF1A (gene 7132); experiment: LTEA_HepaRG_TNFRSF1A: Life Technologies and Expression Analysis (LTEA) Assay for Tumor necrosis factor receptor 1 (TNFRSF1A) using HepaRG (AID 2283535; active = hit-call score of the fitted dose curve at least 0.9, where 1 is the maximum; inactive = score below 0.9); settings: mRNA level, 48 h; actives raise or lower the signal
Outline: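 Read-out is TNFRSF1A transcript level by TaqMan qRT-PCR, normalized to three housekeeping genes, scored as gain or loss of signal versus 0.5% DMSO. Human HepaRG cells received test chemicals for 48 h at up to 100 uM (half-log series).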

[3] = read-out: Thyroid Hormone Responsive (THRSP), THRSP (gene 7069); experiment: LTEA_HepaRG_THRSP: Life Technologies and Expression Analysis (LTEA) Assay for Thyroid Hormone Responsive (THRSP) using HepaRG (AID 2283536; active = hit-call score of the fitted dose curve at least 0.9, where 1 is the maximum; inactive = score below 0.9); settings: mRNA level, 48 h; actives raise or lower the signal
Outline: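 Differentiated human HepaRG cells were exposed in duplicate for 48 h in serum-free induction medium to eight concentrations (top 100 uM, half-log steps, 0.5% DMSO). Expression was quantified by TaqMan qRT-PCR, normalized to ACTB, GAPDH and POLR2A, with bidirectional fitting against DMSO.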

[4] = read-out: UDP glucuronosyltransferase (UGT1A1), UGT1A1 (gene 54658); experiment: LTEA_HepaRG_UGT1A1: Life Technologies and Expression Analysis (LTEA) Assay for UDP glucuronosyltransferase (UGT1A1) using HepaRG (AID 2283538; active = hit-call score of the fitted dose curve at least 0.9, where 1 is the maximum; inactive = score below 0.9); settings: mRNA level, 48 h; actives raise or lower the signal
Outline: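 Differentiated human HepaRG cells in serum-free induction medium were exposed in duplicate for 48 h to eight half-log concentrations up to 100 uM in 0.5% DMSO. UGT1A1 mRNA was quantified by TaqMan qRT-PCR, normalized to ACTB, GAPDH and POLR2A, and fitted bidirectionally against DMSO.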

[5] = read-out: UDP glucuronosyltransferase (UGT1A6), UGT1A6 (gene 54578); experiment: LTEA_HepaRG_UGT1A6: Life Technologies and Expression Analysis (LTEA) Assay for UDP glucuronosyltransferase (UGT1A6) using HepaRG (AID 2283539; active = hit-call score of the fitted dose curve at least 0.9, where 1 is the maximum; inactive = score below 0.9); settings: mRNA level, 48 h; actives raise or lower the signal
Outline: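 HepaRG, 48 h post-plating switch to serum-free induction medium; chemical 48 h, 100 uM top, half-log x8, duplicate, 0.5% DMSO. Phenobarbital 1mM induction control. UGT1A6 mRNA by TaqMan qRT-PCR; gain/loss fit vs DMSO.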

[6] = read-out: X-box binding protein 1 (XBP1), XBP1 (gene 7494); experiment: LTEA_HepaRG_XBP1: Life Technologies and Expression Analysis (LTEA) Assay for X-box binding protein 1 (XBP1) using HepaRG (AID 2283540; active = hit-call score of the fitted dose curve at least 0.9, where 1 is the maximum; inactive = score below 0.9); settings: mRNA level, 48 h; actives raise or lower the signal
Outline: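 Transcript levels of XBP1, measured by qRT-PCR and normalised to three housekeeping genes, were fitted bidirectionally relative to 0.5% DMSO controls. Human HepaRG cells received eight-point half-log dilutions from 100 uM for 48 h.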

[7] = LTEA_HepaRG_LDH_cytotoxicity: Cytotoxicity Assessment in the Life Technologies and Expression Analysis (LTEA) Assay (AID 2283563)
Outline: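 Cells were thawed and plated for 48 h. Medium was then replaced with serum-free induction medium. Chemicals (8 half-log points, maximum 100 uM, 0.5% DMSO) were added in duplicate for 48 h, after which spent medium was assayed for LDH.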

[8] = ATG_XTT_Cytotoxicity: Cytotoxicity Assessment in the Attagene TRANS-FACTORIAL HepG2 Assay (AID 2283584)
Outline: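 Cells: human HepG2, transiently transfected with MRTU reporter constructs. Exposure 24 h. Readout: XTT, cell number. Baseline/neg ctrl DMSO; loss-of-signal scored.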

[9] = Tanguay_ZF_120hpf_MORT_legacy: (Legacy) Oregon State University Tanguay Lab 120 Hour Post-fertilization zebrafish Assay for Mortality (AID 2283633)
Outline: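 5D WT zebrafish, chorion removed 4 hpf; 1 embryo/well from 6 hpf; static exposure to 120 hpf, 28C, dark, sealed. Final DMSO 0.64%. Readout: binary mortality, brightfield, 24 + 120 hpf; DMSO as negative control.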

[10] = Tanguay_ZF_120hpf_YSE_legacy: (Legacy) Oregon State University Tanguay Lab 120 Hour Post-fertilization zebrafish Assay for Yolk Sac Edema (AID 2283634);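 for AC50: actives raise the incidence of yolk sac edema above the DMSO baseline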
Outline: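 Dechorionate (pronase, 4 hpf) → place one 6 hpf embryo per well → static compound exposure, sealed and foil-covered, 28C, to 120 hpf → record yolk sac edema as present or absent. Final DMSO 0.64%.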

[11] = Tanguay_ZF_120hpf_AXIS_legacy: (Legacy) Oregon State University Tanguay Lab 120 Hour Post-fertilization zebrafish Assay for Body Axis Malformation (AID 2283635);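 for AC50: potency for an increased fraction of larvae scored with body axis malformation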
Outline: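 Chorion is removed with pronase at 4 hpf, then single 6 hpf embryos are dosed (final DMSO 0.64%) and held statically at 28C in sealed, foil-covered plates. At 120 hpf body axis malformation is recorded as present or absent.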

[12] = Tanguay_ZF_120hpf_EYE_legacy: (Legacy) Oregon State University Tanguay Lab 120 Hour Post-fertilization zebrafish Assay for Eye Malformation (AID 2283636);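 note: binary presence or absence of eye malformation scored by brightfield in 120 hpf larvae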
Outline: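 Dechorionated wild-type Tropical 5D zebrafish embryos were exposed statically from 6 hpf, one per well, to 120 hpf at 28C in sealed, foil-covered plates with 0.64% DMSO. Eye malformation was scored present/absent by brightfield microscopy against DMSO controls.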

[13] = Tanguay_ZF_120hpf_SNOU_legacy: (Legacy) Oregon State University Tanguay Lab 120 Hour Post-fertilization zebrafish Assay for Snout Malformation (AID 2283637)
Outline: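 Tropical 5D wild-type zebrafish embryos, dechorionated with pronase at 4 hpf, were exposed singly from 6 hpf to 120 hpf statically at 28C in 0.64% DMSO. Snout malformation was scored present/absent by brightfield microscopy, fitted against DMSO.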

[14] = target: Cellular tumor antigen p53 (Homo sapiens) (UniProt P04637); experiment: TOX21_p53_BLA_p2_ratio: Tox21 HCT-116 p53 Agonism Beta-lactamase Assay, Ratio, Phase 2 (AID 2283592)
Outline: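 HCT116 p53-bla; 4000 cells/well; 5 h pre-incubation; cpd in DMSO, 217-fold dilution; 16 h 37C/5% CO2; CCF4-AM 2 h RT; Ex 405, Em 460/530 ratio; DMSO = baseline; positive fitting direction.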

[15] = target: Cellular tumor antigen p53 (Homo sapiens) (UniProt P04637); experiment: TOX21_p53_BLA_p3_ratio: Tox21 HCT-116 p53 Agonism Beta-lactamase Assay, Ratio, Phase 3 (AID 2283596)
Outline: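 HCT116 p53-bla cells (4000/well) given compound in DMSO (217-fold dilution) after 5 h, incubated 16 h at 37C. CCF4-AM substrate 2 h at room temperature; 460/530 nm emission ratio, gain fitted against DMSO.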

[16] = target: Cellular tumor antigen p53 (Homo sapiens) (UniProt P04637); experiment: TOX21_p53_BLA_p5_ratio: Tox21 HCT-116 p53 Agonism Beta-lactamase Assay, Ratio, Phase 5 (AID 2283599)
Outline: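 HCT-116 cells carrying a p53-inducible beta-lactamase reporter were seeded at 4000 cells/well and dosed after 5 h with compound in DMSO (217-fold dilution). After 16 h at 37C, CCF4-AM substrate was added for 2 h, and the 460/530 nm emission ratio was scored as gain-of-signal versus DMSO.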

[17] = target: Cellular tumor antigen p53 (Homo sapiens) (UniProt P04637); experiment: TOX21_p53_BLA_p4_ratio: Tox21 HCT-116 p53 Agonism Beta-lactamase Assay, Ratio, Phase 4 (AID 2283601)
Outline: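 HCT116 cells carrying an inducible beta-lactamase reporter were plated at 4000 cells/well, rested 5 h, then exposed to compounds in DMSO (217-fold dilution) for 16 h at 37C. CCF4-AM substrate was loaded 2 h at room temperature; 460/530 nm emission ratio scored gain-of-signal versus DMSO.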

[18] = Tanguay_ZF_120hpf_JAW_legacy: (Legacy) Oregon State University Tanguay Lab 120 Hour Post-fertilization zebrafish Assay for Jaw Malformation (AID 2283638);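 for AC50: active means more embryos with jaw malformation than DMSO controls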
Outline: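 Steps: dechorionate 4 hpf embryos (pronase); plate 1/well at 6 hpf; add test chemical, 0.64% DMSO final; seal, cover, hold at 28C statically to 120 hpf; score jaw defect presence/absence microscopically. Dead embryos not scored.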

[19] = TOX21_p53_BLA_p3_viability: Viability Assessment in the Tox21 HCT-116 p53 Agonism Beta-lactamase Assay, Phase 3 (AID 2283593);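 note: cells exposed to compound for 16 h before reading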
Outline: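 HCT-116 cells (4000/well) rested 5 h at 37C, then got DMSO compounds by pin tool (217-fold dilution) for 16 h at 37C, 5% CO2. After the bla read, CellTiter-Glo was added and luminescence read at 30 min, room temperature.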

[20] = TOX21_p53_BLA_p4_viability: Viability Assessment in the Tox21 HCT-116 p53 Agonism Beta-lactamase Assay, Phase 4 (AID 2283597);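 note: hits lower the luminescence signal meaning cytotoxicity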
Outline: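 Cells plated, 5 h pre-incubation; DMSO compounds pinned (217-fold dilution); 16 h, 37C/5% CO2; CCF4-AM 2 h RT; CellTiter-Glo 30 min RT; luminescence read.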

Measured: AC50

Sequence of Cellular tumor antigen p53 (Homo sapiens) (P04637 whole entry, looked up): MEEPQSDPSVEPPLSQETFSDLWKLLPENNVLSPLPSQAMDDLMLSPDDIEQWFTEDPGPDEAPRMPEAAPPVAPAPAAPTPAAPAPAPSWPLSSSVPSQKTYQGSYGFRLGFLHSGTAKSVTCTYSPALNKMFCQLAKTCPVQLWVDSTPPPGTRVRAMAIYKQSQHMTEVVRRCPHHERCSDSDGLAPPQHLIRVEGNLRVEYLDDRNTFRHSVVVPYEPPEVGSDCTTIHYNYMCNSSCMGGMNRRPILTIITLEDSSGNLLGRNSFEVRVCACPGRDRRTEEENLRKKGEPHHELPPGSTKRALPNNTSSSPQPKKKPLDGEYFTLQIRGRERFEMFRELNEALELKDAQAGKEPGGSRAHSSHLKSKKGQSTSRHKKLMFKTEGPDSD

OC[C@H]1O[C@@H]2O[C@H]3[C@H](O)[C@@H](O)[C@@H](O[C@H]4[C@H](O)[C@@H](O)[C@@H](O[C@H]5[C@H](O)[C@@H](O)[C@@H](O[C@H]6[C@H](O)[C@@H](O)[C@@H](O[C@H]7[C@H](O)[C@@H](O)[C@@H](O[C@H]1[C@H](O)[C@H]2O)O[C@@H]7CO)O[C@@H]6CO)O[C@@H]5CO)O[C@@H]4CO)O[C@@H]3CO
not listed: [14] | [15] | [16] | [17] | [18] | [19] | [20]
inactive: all other assays above

OCC(CO)(CO)CO
inactive: [1] | [2] | [3] | [4] | [6] | [7] | [8] | [9] | [10] | [11] | [12]

O=C(O)c1ccc2c(c1)nc(C(=O)NC1CCN(C3CC3)CC1)n2Cc1cc(-c2ccc(Cl)s2)on1
not listed: [5] | [8] | [12] | [19] | [20]
inactive: all other assays above

O=C(NO)C1(NS(=O)(=O)c2ccc(Oc3ccc(F)cc3)cc2)CCOCC1
inactive: [1] | [2] | [6] | [7] | [9] | [10] | [11] | [12] | [13] | [18]
active: [4] 12.2 µM

CCCCCCOC(=O)CC(CC(=O)OCCCCCC)(OC(=O)CCC)C(=O)OCCCCCC
inactive: [1] | [2] | [4] | [6] | [7] | [8] | [9] | [10] | [11] | [12]

Cc1cccc(O)c1C
inactive: [8] | [19] | [15] | [16] | [17]

O=S1(=O)CCCO1
not listed: [3] | [5] | [10] | [18] | [19]
inactive: all other assays above

COCc1nnc(-c2ccc[n+]([O-])c2)n1-c1c(Cl)c(Cl)cc2[nH]c(=O)c(=O)[nH]c12
inactive: [1] | [2] | [4] | [6] | [7] | [9] | [10] | [12] | [13]

c1ccc2cc3ccccc3cc2c1
active: [4] 13.1 µM
not listed: [3] | [5] | [8] | [18]
inactive: all other assays above

CC(C)c1nnc2ccc(-c3ocnc3-c3cc(F)ccc3F)cn12
inactive: [1] | [2] | [7] | [19] | [20] | [16] | [9] | [10] | [12] | [13]
active: [4] 0.836 µM | [6] 39 µM

S=P(N1CC1)(N1CC1)N1CC1
active: [15] 48.8 µM
inactive: [8] | [14] | [19] | [15] | [20] | [16] | [17]

Cn1cc[nH]c1=S
inactive: [1] | [2] | [4] | [5] | [6] | [7] | [8] | [9] | [12] | [13]

O=S(=O)(O)c1ccc(N=Nc2c(O)ccc3cc(S(=O)(=O)O)ccc23)cc1
inactive: [1] | [2] | [4] | [6] | [7] | [9] | [10] | [11] | [12] | [13]

CCCCCCCC/C=C\CCCCCCCC(=O)OC[C@@H](O)[C@H]1OC[C@H](O)[C@H]1O
not listed: [3] | [5] | [10] | [18] | [20]
inactive: all other assays above

CCN(CC)C(=S)SSC(=S)N(CC)CC
inactive: [1] | [2] | [4] | [5] | [6] | [7] | [8] | [9]
active: [10] 0.425 µM | [11] 0.36 µM | [12] 1.4 µM | [13] 1.4 µM | [18] 1.24 µM

Cc1ccc(S(=O)(=O)NC(=O)NN2CCCCCC2)cc1
inactive: [1] | [2] | [4] | [6] | [7] | [8] | [9] | [11] | [12]

CCCCOC(=O)c1ccccc1
not listed: [3] | [5] | [8] | [16] | [18] | [20]
inactive: all other assays above

NC(=O)N(O)[C@@H]1COc2cc(OCc3ccccc3)ccc21
inactive: [1] | [2] | [4] | [6] | [7] | [9] | [10] | [12] | [13] | [18]

CC1(C)C(=O)N(Cl)C(=O)N1Cl
not listed: [3] | [5] | [12] | [15] | [17] | [18] | [19]
inactive: all other assays above

CCn1nc(C)c2c1C(=O)NCC(c1ccc(O)cc1)=N2
active: [4] 34.1 µM
not listed: [3] | [8] | [10] | [18] | [20]
inactive: all other assays above

C[C@@H](Oc1ccc(CNC(=O)c2cccnc2Oc2ccc3c(c2)OCO3)c(F)c1)C(=O)O
inactive: [1] | [2] | [4] | [6] | [7] | [9] | [10] | [11] | [12] | [13]
